# Results from the supplement of paper PMC10849652.
# Targets with a hit are over-represented here; the source holds about 8,800 in all. About 0.5% of all pairs of compound and target were hits. A number with no mark means an inactive call.
# Experiments:
# Test in all cases: log2 fold change, soluble protein after heating vs DMSO (PISA); higher = thermal stabilisation; K562 lysate, 10 uM; active = over 0.2 and 3.5 SD of the protein, either way, in both replicates (recomputed)
# nilotinib = compound: Cc1cn(-c2cc(NC(=O)c3ccc(C)c(Nc4nccc(-c5cccnc5)n4)c3)cc(C(F)(F)F)c2)cn1 [nilotinib]
# Outline: (§1)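 The values are log-two fold changes in thermal stability compared with solvent controls and come from duplicates. They were obtained by TMTpro 16plex LC-MS/MS, with channel sums equalised, on the supernatant after 21,000xg for 90 min. That supernatant came from crude K562 extract at 1 mg/mL protein treated with 10 μM compound for 30 min, heated for 3 min across 48°C-58°C, pooled and brought to 0.5% NP-40 at 4°C.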
# [1] = compound: Cc1nc(Nc2n[nH]c3c2CN(C(=O)N[C@H](CN(C)C)c2ccccc2)C3(C)C)c2sccc2n1
# Outline: as §1
# dasatinib = compound: Cc1nc(Nc2ncc(C(=O)Nc3c(C)cccc3Cl)s2)cc(N2CCN(CCO)CC2)n1 [dasatinib]
# Outline: as §1
# [2] = compound: Cc1ncc(-c2ccnc(Nc3ccc(S(C)(=O)=O)cc3)n2)n1C(C)C
# Outline: as §1
# [3] = compound: Cn1cc(-c2ccc3c(c2)CCN3C(=O)Cc2cccc(C(F)(F)F)c2)c2c(N)ncnc21
# Outline: as §1
# quisinostat = compound: Cn1cc(CNCC2CCN(c3ncc(C(=O)NO)cn3)CC2)c2ccccc21 [quisinostat]
# Outline: as §1
# tipifarnib = compound: Cn1cncc1[C@@](N)(c1ccc(Cl)cc1)c1ccc2c(c1)c(-c1cccc(Cl)c1)cc(=O)n2C [tipifarnib]
# Outline: as §1
# [4] = compound: NC(=O)Nc1cc(-c2cccc(F)c2)sc1C(=O)N[C@H]1CCCNC1
# Outline: as §1
# [5] = compound: NC(=O)c1cnc(N[C@@H]2CCCC[C@@H]2N)nc1Nc1cccc(-n2nccn2)c1
# Outline: as §1
# [6] = compound: NC1(c2ccc(-c3nc4ccn5c(=O)[nH]nc5c4cc3-c3ccccc3)cc2)CCC1
# Outline: as §1
# Sequence of UniProt Q53GQ0 (Q53GQ0 whole entry, looked up): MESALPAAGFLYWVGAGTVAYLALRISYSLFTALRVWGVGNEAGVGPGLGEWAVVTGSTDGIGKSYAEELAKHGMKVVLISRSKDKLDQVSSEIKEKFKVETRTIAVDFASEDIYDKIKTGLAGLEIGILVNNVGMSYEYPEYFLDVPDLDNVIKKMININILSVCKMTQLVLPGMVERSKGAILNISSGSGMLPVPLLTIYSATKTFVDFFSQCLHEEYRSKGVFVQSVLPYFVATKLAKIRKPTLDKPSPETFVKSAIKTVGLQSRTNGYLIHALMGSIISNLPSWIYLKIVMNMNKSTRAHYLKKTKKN
# Sequence of UniProt Q58FG1 (Q58FG1 whole entry, looked up): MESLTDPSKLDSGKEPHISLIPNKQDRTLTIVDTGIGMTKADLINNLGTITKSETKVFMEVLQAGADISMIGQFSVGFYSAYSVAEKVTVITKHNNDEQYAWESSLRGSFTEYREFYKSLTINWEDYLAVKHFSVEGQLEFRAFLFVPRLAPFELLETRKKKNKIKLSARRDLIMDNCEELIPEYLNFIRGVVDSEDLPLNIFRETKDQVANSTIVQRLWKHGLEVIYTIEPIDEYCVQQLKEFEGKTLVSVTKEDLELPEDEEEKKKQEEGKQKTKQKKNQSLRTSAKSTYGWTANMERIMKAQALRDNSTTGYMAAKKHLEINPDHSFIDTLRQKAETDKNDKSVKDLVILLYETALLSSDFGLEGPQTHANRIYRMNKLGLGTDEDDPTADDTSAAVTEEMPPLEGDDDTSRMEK
# Sequence of UniProt Q96EW2 (Q96EW2 whole entry, looked up): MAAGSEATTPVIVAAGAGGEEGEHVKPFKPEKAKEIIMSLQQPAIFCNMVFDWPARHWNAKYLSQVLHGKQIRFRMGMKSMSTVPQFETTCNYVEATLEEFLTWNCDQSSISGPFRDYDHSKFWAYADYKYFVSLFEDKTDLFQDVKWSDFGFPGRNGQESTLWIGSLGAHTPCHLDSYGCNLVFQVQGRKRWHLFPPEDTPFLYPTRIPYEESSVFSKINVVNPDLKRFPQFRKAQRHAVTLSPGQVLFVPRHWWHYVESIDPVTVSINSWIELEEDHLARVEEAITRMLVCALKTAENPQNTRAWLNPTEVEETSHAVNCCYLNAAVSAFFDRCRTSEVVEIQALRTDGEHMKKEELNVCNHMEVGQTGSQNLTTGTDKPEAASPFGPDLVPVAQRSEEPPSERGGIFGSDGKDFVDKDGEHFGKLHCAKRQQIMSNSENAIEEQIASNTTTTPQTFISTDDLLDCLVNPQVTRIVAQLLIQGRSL
# Sequence of UniProt Q7Z4V5 (Q7Z4V5 whole entry, looked up): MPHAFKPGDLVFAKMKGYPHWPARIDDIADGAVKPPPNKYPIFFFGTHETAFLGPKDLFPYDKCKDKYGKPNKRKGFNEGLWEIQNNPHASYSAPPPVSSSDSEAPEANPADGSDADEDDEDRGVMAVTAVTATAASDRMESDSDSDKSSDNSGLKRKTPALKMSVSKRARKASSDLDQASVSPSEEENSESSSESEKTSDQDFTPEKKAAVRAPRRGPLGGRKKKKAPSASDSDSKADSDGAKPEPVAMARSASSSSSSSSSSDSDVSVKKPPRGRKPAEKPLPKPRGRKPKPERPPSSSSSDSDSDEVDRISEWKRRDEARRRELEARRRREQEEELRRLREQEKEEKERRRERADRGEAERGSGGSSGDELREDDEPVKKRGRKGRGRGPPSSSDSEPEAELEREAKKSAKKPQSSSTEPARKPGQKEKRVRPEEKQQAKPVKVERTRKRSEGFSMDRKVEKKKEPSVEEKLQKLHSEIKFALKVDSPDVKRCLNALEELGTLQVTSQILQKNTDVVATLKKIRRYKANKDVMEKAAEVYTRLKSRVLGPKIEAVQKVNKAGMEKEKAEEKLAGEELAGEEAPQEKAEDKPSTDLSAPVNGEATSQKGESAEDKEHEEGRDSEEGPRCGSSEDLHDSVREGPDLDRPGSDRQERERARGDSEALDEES
# Sequence of UniProt P32780 (P32780 whole entry, looked up): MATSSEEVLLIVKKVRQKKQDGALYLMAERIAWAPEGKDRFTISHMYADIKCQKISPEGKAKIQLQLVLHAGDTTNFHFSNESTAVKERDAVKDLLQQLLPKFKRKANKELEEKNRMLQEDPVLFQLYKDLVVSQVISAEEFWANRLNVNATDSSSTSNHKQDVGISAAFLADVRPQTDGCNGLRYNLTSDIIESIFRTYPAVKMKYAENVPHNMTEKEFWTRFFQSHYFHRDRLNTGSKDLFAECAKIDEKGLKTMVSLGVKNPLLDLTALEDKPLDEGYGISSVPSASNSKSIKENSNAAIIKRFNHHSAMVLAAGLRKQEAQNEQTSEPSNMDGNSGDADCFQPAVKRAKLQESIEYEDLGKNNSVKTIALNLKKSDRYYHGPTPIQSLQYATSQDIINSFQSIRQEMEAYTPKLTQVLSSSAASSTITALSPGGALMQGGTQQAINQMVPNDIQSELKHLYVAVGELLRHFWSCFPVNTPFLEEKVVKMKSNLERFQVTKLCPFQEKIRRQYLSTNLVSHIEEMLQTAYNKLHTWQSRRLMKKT
# Sequence of UniProt Q8N201 (Q8N201 whole entry, looked up): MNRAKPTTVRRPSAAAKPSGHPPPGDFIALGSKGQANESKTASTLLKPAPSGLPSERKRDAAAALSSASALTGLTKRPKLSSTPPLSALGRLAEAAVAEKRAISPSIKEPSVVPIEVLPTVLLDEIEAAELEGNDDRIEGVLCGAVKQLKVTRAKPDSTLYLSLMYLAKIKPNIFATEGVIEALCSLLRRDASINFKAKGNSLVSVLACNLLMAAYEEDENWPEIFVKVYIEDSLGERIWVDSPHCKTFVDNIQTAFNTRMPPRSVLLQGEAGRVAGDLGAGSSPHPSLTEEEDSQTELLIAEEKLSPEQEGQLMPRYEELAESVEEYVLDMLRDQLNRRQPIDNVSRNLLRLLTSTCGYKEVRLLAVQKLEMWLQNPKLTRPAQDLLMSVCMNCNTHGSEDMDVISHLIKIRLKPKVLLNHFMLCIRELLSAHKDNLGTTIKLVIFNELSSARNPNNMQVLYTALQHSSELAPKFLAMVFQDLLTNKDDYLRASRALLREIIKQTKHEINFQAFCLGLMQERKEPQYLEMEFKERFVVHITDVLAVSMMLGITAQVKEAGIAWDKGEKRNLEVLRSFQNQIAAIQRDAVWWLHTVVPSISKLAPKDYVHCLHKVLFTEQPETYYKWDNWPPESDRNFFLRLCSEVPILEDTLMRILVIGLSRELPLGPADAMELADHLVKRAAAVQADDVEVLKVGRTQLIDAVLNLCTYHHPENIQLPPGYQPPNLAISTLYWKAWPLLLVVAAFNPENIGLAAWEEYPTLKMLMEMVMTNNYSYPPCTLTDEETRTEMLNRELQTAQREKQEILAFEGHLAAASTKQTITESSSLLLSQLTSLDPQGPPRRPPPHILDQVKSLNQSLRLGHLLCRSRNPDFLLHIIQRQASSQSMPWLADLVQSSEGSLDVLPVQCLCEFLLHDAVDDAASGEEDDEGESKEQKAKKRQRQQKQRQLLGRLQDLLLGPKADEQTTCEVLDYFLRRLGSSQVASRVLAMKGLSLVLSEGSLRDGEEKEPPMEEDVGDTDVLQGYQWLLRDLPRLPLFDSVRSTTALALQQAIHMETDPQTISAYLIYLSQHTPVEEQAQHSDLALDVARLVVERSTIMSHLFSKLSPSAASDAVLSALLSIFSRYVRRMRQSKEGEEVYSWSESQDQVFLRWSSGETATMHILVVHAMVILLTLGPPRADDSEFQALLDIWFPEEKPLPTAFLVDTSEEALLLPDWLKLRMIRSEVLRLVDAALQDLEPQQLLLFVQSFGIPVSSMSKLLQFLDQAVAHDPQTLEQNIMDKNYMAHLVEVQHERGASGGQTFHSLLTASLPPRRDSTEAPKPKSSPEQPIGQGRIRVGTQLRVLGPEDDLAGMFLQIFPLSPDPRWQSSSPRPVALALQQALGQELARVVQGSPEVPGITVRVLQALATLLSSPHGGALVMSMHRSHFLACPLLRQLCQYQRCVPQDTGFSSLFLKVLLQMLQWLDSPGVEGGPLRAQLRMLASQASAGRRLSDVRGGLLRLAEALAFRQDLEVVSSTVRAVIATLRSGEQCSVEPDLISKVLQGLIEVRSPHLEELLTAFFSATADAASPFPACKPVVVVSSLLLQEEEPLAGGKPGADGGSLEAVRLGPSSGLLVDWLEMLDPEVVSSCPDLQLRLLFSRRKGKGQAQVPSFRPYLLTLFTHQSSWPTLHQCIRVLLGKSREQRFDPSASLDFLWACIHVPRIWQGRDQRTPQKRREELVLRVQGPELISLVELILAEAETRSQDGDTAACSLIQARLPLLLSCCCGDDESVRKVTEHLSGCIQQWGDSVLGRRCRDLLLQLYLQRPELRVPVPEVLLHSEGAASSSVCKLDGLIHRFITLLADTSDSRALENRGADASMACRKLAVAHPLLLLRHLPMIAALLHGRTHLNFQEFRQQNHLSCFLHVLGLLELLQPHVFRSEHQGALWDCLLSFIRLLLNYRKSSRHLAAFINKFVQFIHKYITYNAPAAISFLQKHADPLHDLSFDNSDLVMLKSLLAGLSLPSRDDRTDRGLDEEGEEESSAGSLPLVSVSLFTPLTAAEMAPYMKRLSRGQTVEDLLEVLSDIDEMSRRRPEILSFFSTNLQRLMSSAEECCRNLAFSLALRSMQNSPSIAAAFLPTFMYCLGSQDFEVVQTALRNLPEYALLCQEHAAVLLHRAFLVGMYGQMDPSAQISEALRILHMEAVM
# Sequence of UniProt P49841 (P49841 whole entry, looked up): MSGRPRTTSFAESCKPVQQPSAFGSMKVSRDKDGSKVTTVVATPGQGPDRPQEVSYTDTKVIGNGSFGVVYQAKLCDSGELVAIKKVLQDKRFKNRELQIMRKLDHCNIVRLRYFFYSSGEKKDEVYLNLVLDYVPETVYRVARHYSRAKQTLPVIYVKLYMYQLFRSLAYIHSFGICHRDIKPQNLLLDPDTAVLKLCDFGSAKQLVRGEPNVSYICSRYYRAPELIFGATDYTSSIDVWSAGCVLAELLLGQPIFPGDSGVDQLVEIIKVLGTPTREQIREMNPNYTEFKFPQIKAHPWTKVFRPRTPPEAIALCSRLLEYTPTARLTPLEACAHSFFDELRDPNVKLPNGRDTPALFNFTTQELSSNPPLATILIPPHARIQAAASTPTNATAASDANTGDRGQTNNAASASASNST
Target,log2 fold change (nilotinib),log2 fold change [1],log2 fold change (dasatinib),log2 fold change [2],log2 fold change [3],log2 fold change (quisinostat),log2 fold change (tipifarnib),log2 fold change [4],log2 fold change [5],log2 fold change [6]
ILRUN (UniProt Q9H6K1),-0.12,-0.038,-0.003,-0.073,0.005,-0.047,-0.012,0.033,0.041,-0.038
GPN2 (UniProt Q9H9Y4),-0.065,0.046,0.062,-0.009,-0.046,-0.022,0.013,-0.008,0.01,-0.034
H2AFY (UniProt O75367),0.013,0.003,-0.087,-0.003,0.005,-0.099,0.005,0.058,0.001,-0.034
ITPKA (UniProt P23677),-0.005,0.045,-0.064,-0.001,-0.002,-0.026,-0.001,0.044,0.021,-0.027
HMGN5 (UniProt P82970),0.029,0.001,0.03,0.019,-0.003,0.074,0.04,-0.042,-0.027,-0.003
GUSB (UniProt P08236),0.028,-0.067,0.007,-0.026,-0.002,-0.109,-0.066,-0.041,0.001,-0.01
HEATR6 (UniProt Q6AI08),-0.085,0.022,-0.019,0.022,0,-0.008,-0.06,0.055,0.041,0.026
KIAA0930 isoform 2 (UniProt Q6ICG6),-0.041,0.05,0.202,-0.109,-0.021,0.03,-0.037,-0.026,-0.047,
GTF2H1 (UniProt P32780),0.009,0.013,-0.012,-0.04,0.043,-0.064,0.084,0.06,0.037,-0.036
HSP90AA4P (UniProt Q58FG1),-0.157,0.052,0.029,-0.062,0.038,-0.145,0.01,-0.065,-0.047,-0.024
GTF3C5 isoform 3 (UniProt Q9Y5Q8),0.023,-0.023,-0.017,-0.018,0.019,-0.063,-0.004,0.05,-0.006,0.005
KDM1A (UniProt O60341),-0.009,0.007,-0.023,0.005,0.012,-0.045,-0.052,0.029,0.007,-0.026
GOLGA1 (UniProt Q92805),0.033,-0.009,-0.026,-0.015,0.022,-0.073,-0.099,0.042,0.106,0.004
INTS1 (UniProt Q8N201),-0.041,0.012,-0.087,0.035,0.028,-0.01,0.017,0.016,-0.038,0.011
HDAC6 (UniProt Q9UBN7),0.078,-0.016,-0.06,-0.034,0.042,0.031,0.024,-0.01,0.034,-0.027
HECTD3 (UniProt Q5T447),-0.004,0.041,-0.016,-0.012,0.006,0.026,0.059,0.05,0.003,0.056
HEATR3 (UniProt Q7Z4Q2),0.023,-0.021,-0.042,-0.031,0.062,-0.078,0.019,0.033,-0.015,0.001
HNRNPD isoform 2 (UniProt Q14103),-0.047,0,-0.02,0.009,-0.05,0.139,0.029,-0.025,0.015,-0.008
HADHB (UniProt P55084),0.052,-0.028,-0.026,0.022,0.066,-0.064,0.028,-0.122,-0.076,0.073
KEAP1 (UniProt Q14145),-0.01,0.01,-0.023,-0.014,-0.044,-0.078,-0.02,0.011,0.022,-0.002

Target,log2 fold change (nilotinib),log2 fold change [1],log2 fold change (dasatinib),log2 fold change [2],log2 fold change [3],log2 fold change (quisinostat),log2 fold change (tipifarnib),log2 fold change [4],log2 fold change [5],log2 fold change [6]
IMPACT (UniProt Q9P2X3),0.087,-0.066,0.013,-0.687 (active),0.04,-0.103,-0.13,0.11,0.071,0.087
GLYR1 (UniProt Q49A26),0.082,0.02,-0.053,0.053,-0.048,-0.119,-0.12,-0.049,-0.012,0.023
GON4L (UniProt Q3T8J9),0.003,0.012,0.025,0.067,0.041,-0.061,-0.01,0.019,-0.02,0.022
GTF2H4 (UniProt Q92759),0.006,0.021,0.003,0.019,-0.011,-0.029,-0.008,0.07,0.04,-0.08
GSTZ1 (UniProt G3V4T6),0.026,0.009,-0.024,-0.016,0.083,0.016,0.014,0.029,-0.012,-0.007
HSPBAP1 (UniProt Q96EW2),0.1,0.039,0.011,0.14,0.213,-0.07,0.056,0.024,-0.056,0.032
HECTD4 (UniProt J3KPF0),0.014,-0.009,-0.077,-0.007,0.037,-0.145,0.016,0.02,0.011,0.017
GLUL (UniProt P15104),-0.008,-0.012,0.054,-0.026,-0.002,0.071,0.027,-0.032,0.009,-0.003
HAUS6 (UniProt Q7Z4H7),-0.022,-0.008,-0.057,0.022,0.038,-0.066,0.053,0.035,-0.055,-0.004
HAUS3 (UniProt Q68CZ6),0.02,-0.027,-0.075,0.008,0.003,-0.059,-0.045,0.017,-0.015,-0.038
HSD17B12 (UniProt Q53GQ0),-0.024,-0.04,0.016,0.033,0.007,0.073,-0.118,0.058,0.012,-0.045
IMPDH2 (UniProt H0Y4R1),0.106,-0.012,0.004,0.014,-0.066,-0.153,-0.09,0.02,-0.01,
H4C1 (UniProt P62805),0.051,-0.027,-0.063,-0.033,0.048,0.137,0,-0.032,0.01,0.015
IARS (UniProt P41252),0.007,-0.007,-0.042,-0.015,0.053,-0.02,-0.003,0.038,0.001,-0.029
IRF2BP1 (UniProt Q8IU81),0.018,0.016,-0.082,-0.019,0.032,-0.099,-0.124,0.057,-0.03,0.045
ISY1 isoform 1 (UniProt Q9ULR0),0.012,0.026,0.002,-0.024,-0.082,-0.036,-0.018,0.014,-0.012,-0.01
HMGB2 (UniProt P26583),0.045,-0.042,0.057,0.077,0.018,0.065,0.033,-0.014,-0.018,0
HLTF (UniProt Q14527),-0.039,0.004,-0.041,-0.051,0.05,0.021,-0.148,0.102,0.055,-0.085
INTS7 (UniProt Q9NVH2),-0.02,-0.014,-0.004,-0.009,-0.008,-0.071,0.037,0.088,0.032,-0.002
KDM5C (UniProt P41229),-0.021,-0.005,-0.032,0.022,0.033,-0.084,0.037,0.032,-0.037,-0.032

Target,log2 fold change (nilotinib),log2 fold change [1],log2 fold change (dasatinib),log2 fold change [2],log2 fold change [3],log2 fold change (quisinostat),log2 fold change (tipifarnib),log2 fold change [4],log2 fold change [5],log2 fold change [6]
HDAC1 (UniProt Q13547),0.01,-0.024,-0.021,-0.019,0.028,0.857 (active),-0.041,-0.033,0.03,0.009
GSK3B isoform 2 (UniProt P49841),-0.06,0.576,-0.023,0.64 (active),-0.028,-0.084,0.003,0,0.061,-0.039
HDHD5 (UniProt Q9BXW7),0.157,-0.081,0.023,-0.052,-0.042,-0.026,-0.008,0.028,-0.014,-0.036
IARS2 (UniProt Q9NSE4),0.016,-0.007,-0.021,0.026,0,0.022,0.006,0.021,0.02,-0.004
IGF2BP3 (UniProt O00425),-0.046,0.008,-0.035,0.006,0.063,-0.045,0.008,0.039,0.013,-0.027
HS1BP3 (UniProt Q53T59),0.021,-0.016,0.023,-0.007,0,-0.006,0.042,-0.019,0.024,-0.014
INF2 (UniProt Q27J81),-0.08,0.055,0.032,0.034,-0.013,-0.051,-0.079,0.023,0.005,-0.035
HNRNPH2 (UniProt P55795),-0.07,0.04,0.049,0.071,0.003,-0.147,-0.003,0.014,-0.037,-0.113
KHDRBS1 (UniProt Q07666),-0.032,-0.012,-0.048,-0.011,-0.003,0.037,0.032,0.005,0.011,0.028
GLUD2 (UniProt P49448),0.053,-0.067,0.013,-0.003,-0.017,0.039,0.047,0.015,0.012,-0.004
HMGCS1 (UniProt Q01581),0.003,-0.015,0.02,0.012,-0.005,-0.007,0.001,-0.016,-0.008,-0.018
HSPA14 (UniProt Q0VDF9),-0.032,-0.001,-0.018,0.009,0.034,-0.026,0.021,0.037,0.001,-0.025
GLB1 (UniProt P16278),-0.006,0.03,-0.026,0.023,0.003,0.03,0.017,-0.016,-0.011,-0.022
IRS2 (UniProt Q9Y4H2),-0.05,-0.044,-0.018,-0.071,-0.074,-0.15,-0.071,0.142,0.062,0.112
HMBOX1 isoform 5 (UniProt Q6NT76),0.186,-0.038,-0.034,0.078,0.024,-0.008,0.077,0.001,0.041,-0.055
INTS10 (UniProt Q9NVR2),-0.01,-0.025,-0.054,-0.024,0.109,-0.034,-0.021,0.011,0.039,0.028
HDGFL2 isoform 2 (UniProt Q7Z4V5),-0.005,-0.005,0.014,-0.021,-0.023,-0.061,0.003,0.011,-0.001,-0.02
HSPA8 (UniProt E9PK54),0.023,-0.053,-0.024,-0.021,-0.032,-0.093,-0.01,0.113,-0.033,0.004
HNRNPM (UniProt P52272),0.022,-0.043,-0.109,-0.05,0.01,0.055,-0.112,0.054,-0.002,0.053
